These results are taken from PubChem BioAssay (Tox21).

Several values for one entry are separate records, joined by “and”; a condition that tells them apart may be missing. Identical values can stand only once. Inconclusive results are not listed. Some structures have more than one record in an assay (separate samples or runs), and their calls can disagree. Activity calls are given as the source filed them. Unless noted, the call rests on the fitted dose curve; in most records, active means well fitted curve in the direction sought with a large enough effect in the repeat runs; inconclusive means weak or mixed curves; inactive means no such curve, though single readings can be large; an effect the other way counts as inactive or inconclusive.

Experiment [1] is described as follows: A CellTox Green Cytotoxicity Assay to monitor cytotoxicity in HEK293 cells - 32 hour (AID 1224881). Further: nearly all actives have a fitted effect of over 40% in size. Further: potency means the concentration at half of the fitted maximal effect. Summed up:
(§1)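 Nonlytic real-time cytotoxicity: HEK293 + CellTox Green reagent plated, 5 h preincubation, pintool compound addition (23 nL in DMSO), 37 C for 40 h, fluorescence measured at successive time points.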

A short description of experiment [2]: A CellTox Green Cytotoxicity Assay to monitor cytotoxicity in HepG2 cells - 0 hour (AID 1224882). Further: nearly all actives have a fitted effect of over 35% in size. Summed up:
(§2)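 Read-out is fluorescence of a cyanine dye excluded from live cells that stains DNA of dead HepG2 cells, with signal proportional to cytotoxicity. Plates were read at 0, 8, 16, 24, 32 and 40 h after compound addition.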

The nature of experiment [3]: A CellTox Green Cytotoxicity Assay to monitor cytotoxicity in HepG2 cells - 32 hour (AID 1224883). Further: nearly all actives have a fitted effect of over 50% in size. Further: potency means the concentration at half of the fitted maximal effect. Summed up:
as §2

Experiment [4] can be described thus: A CellTox Green Cytotoxicity Assay to monitor cytotoxicity in HEK293 cells - 8 hour (AID 1224884). Further: nearly all actives have a fitted effect of over 35% in size. Further: potency means the concentration at half of the fitted maximal effect. Summed up: as §1
The nature of experiment [5]: qHTS RealTime-Glo MT Cell Viability Assay in HepG2 cells - 16 hour (AID 1224885). Further: nearly all actives have a fitted effect of over 50% in size. Further: potency means the concentration at half of the fitted maximal effect. Summed up: (§3)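 Real-time, nonlytic viability: 600 HepG2 cells/well mixed with NanoLuc enzyme plus prosubstrate; 5 h settle, compound (DMSO) added by pintool; luminescence monitored over 40 h at 37 C.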
The nature of experiment [6]: qHTS RealTime-Glo MT Cell Viability Assay in HEK293 cells - 24 hour (AID 1224886). Further: nearly all actives have a fitted effect of over 50% in size. Further: potency means the concentration at half of the fitted maximal effect. Put shortly:
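Cells + reagent dispensed (600 cells/well, HEK293) → 5 h at 37 C/5% CO2 → 23 nL compound in DMSO pinned → 40 h at 37 C → luminescence read at 0, 8, 16, 24, 32, 40 h.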
In general terms: qHTS replaces the single test concentration by a dilution series.

Experiment [7] can be described thus: qHTS RealTime-Glo MT Cell Viability Assay in HEK293 cells - 8 hour (AID 1224887). Further: nearly all actives have a fitted effect of over 50% in size. Further: potency means the concentration at half of the fitted maximal effect. Summed up: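 Cells were seeded together with NanoLuc luciferase and a prosubstrate that viable cells reduce to a luciferase substrate. After a 5 h incubation at 37 C/5% CO2, compounds were added and luminescence was measured repeatedly during 40 h of treatment.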
Experiment [8] in a line: A CellTox Green Cytotoxicity Assay to monitor cytotoxicity in HEK293 cells - 16 hour (AID 1224888). Further: nearly all actives have a fitted effect of over 35% in size. Further: potency means the concentration at half of the fitted maximal effect. Summed up:
as §1

The nature of experiment [9]: qHTS RealTime-Glo MT Cell Viability Assay in HepG2 cells - 0 hour (AID 1224889). Further: nearly all actives have a fitted effect of over 50% in size. Summed up: as §3
Experiment [10] in a line: qHTS assay to identify small molecule antagonists of the estrogen receptor alpha (ER-alpha) signaling pathway using the BG1 cell line in the presence of 0.1 nM 17-beta-estradiol - cell viability counter screen (AID 1259241). Further: nearly all actives have a fitted effect of over 40% in size. Further: potency means the concentration at half of the fitted maximal effect. Put shortly: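 Following 5 days in phenol red-free medium with charcoal-stripped serum, VM7Luc4E2 cells received test compounds alongside 0.1 nM 17beta-estradiol (final) at 37C for 22 hr. Live cells were then quantified via protease-substrate fluorescence.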

Experiment [11] in a line: qHTS assay to identify small molecule antagonists of the androgen receptor (AR) signaling pathway using the MDA cell line in the presence of 0.5 nM R1881 - cell viability counter screen (AID 1259242). Further: nearly all actives have a fitted effect of over 45% in size. Further: potency means the concentration at half of the fitted maximal effect. Put shortly: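 Counter screen for cytotoxicity run in the same wells as the AR antagonist reporter screen: MDA-kb2 cells were treated 16 hr with test compounds and 0.5 nM R1881, then live-cell protease activity was measured by fluorescence.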

The target of experiment [12] is Androgen receptor (Homo sapiens) (UniProt P10275). In words: qHTS assay to identify small molecule antagonists of the androgen receptor (AR) signaling pathway using the MDA cell line in the presence of 0.5 nM R1881 (AID 1259243). Put shortly: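 Luciferase luminescence is the read-out: compounds are tested for suppressing 0.5 nM R1881-driven MMTV reporter activity in MDA-kb2 cells after 16 hr at 37C.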
Chain of Androgen receptor (Homo sapiens) (P10275 whole entry, looked up): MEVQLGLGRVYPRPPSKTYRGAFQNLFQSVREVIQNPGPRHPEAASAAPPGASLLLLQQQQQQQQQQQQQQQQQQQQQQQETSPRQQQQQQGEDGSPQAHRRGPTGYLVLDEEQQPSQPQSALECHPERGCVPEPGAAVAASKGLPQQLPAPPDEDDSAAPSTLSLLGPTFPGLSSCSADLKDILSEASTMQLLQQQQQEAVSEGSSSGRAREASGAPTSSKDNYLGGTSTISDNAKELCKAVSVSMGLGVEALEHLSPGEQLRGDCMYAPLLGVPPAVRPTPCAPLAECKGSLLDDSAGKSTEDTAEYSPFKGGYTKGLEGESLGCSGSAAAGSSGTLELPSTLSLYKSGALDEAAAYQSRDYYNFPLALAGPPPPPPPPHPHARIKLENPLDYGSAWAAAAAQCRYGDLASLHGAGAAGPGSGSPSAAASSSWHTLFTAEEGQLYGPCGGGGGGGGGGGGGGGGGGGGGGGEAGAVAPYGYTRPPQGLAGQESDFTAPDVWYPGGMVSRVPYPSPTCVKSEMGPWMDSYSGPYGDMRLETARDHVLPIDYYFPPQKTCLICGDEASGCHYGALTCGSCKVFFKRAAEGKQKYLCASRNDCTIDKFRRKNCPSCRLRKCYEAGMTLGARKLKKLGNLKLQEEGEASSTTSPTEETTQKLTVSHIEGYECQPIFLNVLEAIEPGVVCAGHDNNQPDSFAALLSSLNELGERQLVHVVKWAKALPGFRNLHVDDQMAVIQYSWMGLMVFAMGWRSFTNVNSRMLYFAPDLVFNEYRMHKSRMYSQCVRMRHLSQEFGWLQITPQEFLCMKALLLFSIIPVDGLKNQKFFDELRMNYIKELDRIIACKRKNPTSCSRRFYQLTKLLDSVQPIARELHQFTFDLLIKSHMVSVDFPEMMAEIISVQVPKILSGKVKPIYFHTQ

Experiment [13] has as its target Estrogen receptor (Homo sapiens) (UniProt P03372). In words: qHTS assay to identify small molecule antagonists of the estrogen receptor alpha (ER-alpha) signaling pathway using the BG1 cell line in the presence of 0.1 nM 17-beta-estradiol (AID 1259244). Further: nearly all actives have a fitted effect of over 50% in size. Further: potency means the concentration at half of the fitted maximal effect. Put shortly:
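Cells: VM7Luc4E2, endogenous ER-alpha, 4x ERE-luc stable. Pre-culture 5 d, phenol red-free, charcoal-stripped FBS. Plated 24 h, compound + E2 0.1 nM final, 22 h 37C/5% CO2. Readout ONE-Glo luminescence.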

Experiment [14] in a line: qHTS assay to identify small molecule phospholipidosis (PLD) inducers (AID 1259344; active means well fitted curve in the direction sought with a large enough effect; an effect the other way counts as inactive or inconclusive). Summed up: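 Quantitative HTS in HepG2: compound plus LipidTOX Red dye for 24 h, paraformaldehyde fixation with Hoechst 33342, widefield high-content imaging; amiodarone as positive and DMSO as negative control.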
A short description of experiment [15]: qHTS assay to identify small molecule HDAC inhibitors (AID 1259364). Further: top concentration of the series differs between compounds; nearly all actives have a fitted effect of over 45% in size. Put shortly: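 Luminescence from a cell-permeant luminogenic class I/II HDAC substrate reports endogenous deacetylase activity in intact HCT-116 cells treated with compounds for 2 h.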
A short description of experiment [16]: qHTS assay to identify small molecule HDAC inhibitors - cell viability counter screen (AID 1259365). Further: nearly all actives have a fitted effect of over 50% in size. Further: potency means the concentration at half of the fitted maximal effect. Put shortly:
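HCT-116 wild-type, overnight attachment; 2hr drug exposure, 37C; CellTiter-Glo luminescent ATP readout after 30min RT.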

A short description of experiment [17]: qHTS assay to identify small molecule antagonists of the sonic hedgehog signaling (Shh) pathway - cell viability counter screen (AID 1259367). Further: nearly all actives have a fitted effect of over 55% in size. Further: potency means the concentration at half of the fitted maximal effect. Put shortly:
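Seed 3T3 Gli1-Luc cells at 2,000 per well; incubate 4 hr; add compound in DMSO, then conditioned medium; incubate at 37C with 5% CO2; add CellTiter-Fluor after 23 hr; read fluorescence 1 hr later.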

Experiment [18] is described as follows: qHTS assay to identify small molecule agonists of the sonic hedgehog signaling (Shh) pathway (AID 1259368; calls by dose curve;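 further: NIH/3T3-derived 3T3Gli1-Luc cells carrying a stable Gli1-driven firefly luciferase reporter; series mostly up to about 92 µM; nearly all actives have a fitted effect of over 15% in size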). Summed up: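 3T3Gli1-Luc (NIH/3T3 clone, stable Gli1-Luc); 4 hr pre-incubation, then cpd in DMSO 24 hr, 37 C/5% CO2; luciferase reagent 30 min RT; luminescence.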
Experiment [19] is described as follows: A CellTox Green Cytotoxicity Assay to monitor cytotoxicity in HepG2 cells - 8 hour (AID 1224890). Further: nearly all actives have a fitted effect of over 45% in size. Further: potency means the concentration at half of the fitted maximal effect. Summed up: as §2
Experiment [20] can be described thus: qHTS assay to identify small molecule agonists of the sonic hedgehog signaling (Shh) pathway - cell viability counter screen (AID 1259366). Further: nearly all actives have a fitted effect of over 50% in size. Summed up: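 Compounds in DMSO were pin-transferred onto 3T3 Gli1-Luc cells that had settled 4hr; plates then stood 24hr at 37C and 5% CO2. One hour before the end, CellTiter-Fluor was added and fluorescence recorded.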

Chain of Estrogen receptor (Homo sapiens) (P03372 whole entry, looked up): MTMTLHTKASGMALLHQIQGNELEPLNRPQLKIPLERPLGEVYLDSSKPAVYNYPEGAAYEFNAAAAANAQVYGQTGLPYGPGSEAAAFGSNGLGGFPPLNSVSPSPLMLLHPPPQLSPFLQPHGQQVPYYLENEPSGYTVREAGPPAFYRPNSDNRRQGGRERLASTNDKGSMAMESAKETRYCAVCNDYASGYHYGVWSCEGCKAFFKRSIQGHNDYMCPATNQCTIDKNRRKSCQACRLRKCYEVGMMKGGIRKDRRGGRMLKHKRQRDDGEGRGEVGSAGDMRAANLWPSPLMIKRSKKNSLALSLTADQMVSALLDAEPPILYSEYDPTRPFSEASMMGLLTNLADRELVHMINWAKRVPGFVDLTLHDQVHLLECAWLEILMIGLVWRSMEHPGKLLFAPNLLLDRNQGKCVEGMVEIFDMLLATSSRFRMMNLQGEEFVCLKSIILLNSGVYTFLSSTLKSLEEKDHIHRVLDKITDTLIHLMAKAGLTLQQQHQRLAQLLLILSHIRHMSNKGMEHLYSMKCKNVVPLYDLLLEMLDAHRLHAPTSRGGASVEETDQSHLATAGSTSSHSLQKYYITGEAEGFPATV

In the case of `CN(C)C(=S)SSC(=S)N(C)C`, the Potency is 4.83 µM (active) and 1.23 µM (active) and 213 nM (active) in experiment [1]; 309 nM (active) and 134 nM (active) in [3]; 49 µM (active) and inactive in [4]; 48.3 µM (active) and 1.74 µM (active) and 2.68 µM (active) in experiment [5]; 272 nM (active) and 195 nM (active) and 21.3 µM (active) in [6]; 43 µM (active) and 27.5 µM (active) in experiment [7]. Also, the Potency is 43 µM (active) and 38.9 µM (active) in experiment [8]; 676 nM (active) and 6.86 µM (active) and 266 nM (active) in experiment [10]; 214 nM (active) and 217 nM (active) in [11]; 107 nM (active) and 172 nM (active) and 188 nM (active) in experiment [12]; 191 nM (active) and 273 nM (active) and 237 nM (active) in experiment [13]; 191 nM (active) and 611 nM (active) and 1.19 µM (active) in [17]. For the same compound, the Potency result in experiment [2], in experiment [9], in experiment [15], in [16] and in experiment [18] was “inactive” each time. The call in [14] was inactive.

For `Cc1ccc([N+](=O)[O-])[c]2c1[O][Hg]2`, the Potency in [1] is 674 nM (active); in [3], 2.13 µM (active); in experiment [5], 2.39 µM (active); in [6], 3.38 µM (active); in experiment [7] it was 3.79 µM (active); in [19] it was 3.79 µM (active). The Potency in experiment [10] was 9.44 µM (active); in [11] it was 6.68 µM (active); in experiment [12] it was 2.37 µM (active); in [13] it was 7.5 µM (active); in experiment [16], 29.8 µM (active); in experiment [17], 3.35 µM (active). Moreover, the Potency entry in experiment [2], in [4], in experiment [9] and in [18] was “inactive” throughout.

With `CCCC[N+]1(C)CCCC1` (tested in a mixture with another compound), the Potency entry in experiment [1], in experiment [2], in experiment [3], in experiment [4], in experiment [5] and in experiment [6] was “inactive” each time. Also, the Potency entry in experiment [7], in experiment [8], in [9], in experiment [19], in experiment [10] and in experiment [11] was “inactive” throughout. Further, the Potency result in experiment [15], in [20], in [17] and in [18] was “inactive” throughout.

As for `O=[N+]([O-])[O-].[Tl+]`, the Potency result in [1], in experiment [2], in [3], in experiment [4], in experiment [5] and in experiment [6] was “inactive” throughout. In addition, the Potency entry in experiment [7], in experiment [8], in experiment [9], in experiment [19], in experiment [10] and in experiment [11] was “inactive” in each case. In addition, the Potency result in [15], in experiment [16], in experiment [20], in experiment [17] and in [18] was “inactive” in each case.

For the compound `CNC(C)(C)Cc1ccccc1`, the Potency result in [1], in experiment [2], in experiment [3], in [4], in experiment [5] and in experiment [6] was “inactive” in each case. Besides, the Potency entry in [7], in experiment [8], in experiment [9], in [19], in experiment [10] and in [11] was “inactive” each time. The Potency entry in experiment [15], in experiment [20], in experiment [17] and in experiment [18] was “inactive” in each case. Further, the compound was called inactive in [14].

With `CC[N+]1(CC)CCC(OC(=O)C(O)(c2ccccc2)c2ccccc2)C1` (configuration not stated), the Potency entry in experiment [1], in [2], in [3], in experiment [4], in experiment [5] and in experiment [6] was “inactive” in each case. Also, the Potency entry in [7], in experiment [8], in experiment [9], in experiment [19], in experiment [10] and in experiment [11] was “inactive” each time. In addition, the Potency result in experiment [13], in experiment [16], in experiment [20], in [17] and in experiment [18] was “inactive” in each case.

For `COP(=S)(NC(C)C)Oc1ccc(C)cc1[N+](=O)[O-]` (configuration not stated), the Potency entry in experiment [1], in [2], in experiment [3], in experiment [4], in experiment [5] and in [6] was “inactive” each time. Moreover, the Potency entry in experiment [7], in experiment [8], in [9], in experiment [19], in [10] and in [11] was “inactive” each time. Moreover, the Potency result in [20], in experiment [17] and in [18] was “inactive” in each case. Further, in [13], the Potency was 17.2 µM (active).
